Bioassay records as filed in PubChem BioAssay.
Shown are actives, neighbours in structure and some others; about 17% of the full set was active somewhere.
DT40 TDP1 no CPT: qHTS for Inhibitors of human tyrosyl-DNA phosphodiesterase 1 (TDP1): qHTS in cells in absence of CPT. actives 15% (n = 420,000). Potency, µM (doses to about 46.2 µM), inactives show at the highest dose activity change, negative = growth inhibition, usual class: inhibitors. DT40 Tdp1-/- hTDP1 cells, no CPT, ATP luminescence, 48 h; also: % is scaled to controls: 0 for no effect and ±100 for the full control effect; nearly all actives have a fitted effect of over 55% in size
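Growth of hTDP1-complemented DT40 Tdp1-knockout cells is measured by ATP luminescence after at least 48 hr compound exposure at 37 °C, with DMSO substituting for the 20 nM CPT used in the parallel screen.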
TGFb inhibitor: blocks TGF-b signaling | HepG2 CAGA-GFP TGF-b/SMAD3 reporter, GFP fluorescence, 18 h; TGF-beta stimulated, 500 pg/mL final | Potency, µM (series often up to 46.1 µM), for the others: at the highest dose activity, negative = inhibition, hits mostly inhibitors | actives 1.2% (n = 410,000) | AID 588855; also: % is scaled to controls: 0 for no effect and ±100 for the full control effect; nearly all actives have a fitted effect of over 65% in size
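Per well, imaged GFP fluorescence of HEPG2 CAGA-GFP cells gives the signal; cells get compound, then TGF-beta (500 pg/mL final), 18 h at 37 degrees C; %Activity versus -TGF-beta and +DMSO controls.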
DT40 TDP1 CPT: DT40-hTDP1 cell growth loss with CPT; AID 686979; actives 12% (n = 420,000); chicken DT40 Tdp1-/-;hTDP1 cells + 20 nM CPT, ATP luminescence, 48 h; Potency, µM (titrated, usually from 46.2 µM), without a hit: top-dose activity change, negative = growth inhibition, hits mostly inhibitors; also: % is scaled to controls: 0 for no effect and ±100 for the full control effect; nearly all actives have a fitted effect of over 55% in size
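Cell growth measured by CellTiter-Glo luminescence after a minimum 48 h, 37 C compound exposure with 20 nM CPT in Tdp1-knockout DT40 cells stably expressing hTDP1, seeded 400/well; qHTS titration format.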
ATXN2 expr inh: reduces ATXN2 reporter expression in HEK-293 cells; actives 0.72% (n = 360,000); Potency, µM (series often up to 57 µM), for inactives: top-dose activity change, negative = inhibition, actives largely listed as inhibitors; AID 1745845; HEK-293 ATXN2-luciferase reporter, luminescence, 24 h; also: % is scaled to controls: 0 for no effect and ±100 for the full control effect; nearly all actives have a fitted effect of over 55% in size
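ATXN2-luciferase reporter cells (luciferase flanked by upstream and downstream ATXN2 gene portions) were treated 24 h at 37 °C with compounds at up to 57 uM. SteadyGlo luminescence gave expression; GF-AFC fluorescence gave viability.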
HepG2 viability: kills HepG2 cells in TGF-b inhibitor counter-screen; HepG2 CAGA-GFP viability, ATP luminescence, 18 h; Potency, µM (titrated, usually from 46.1 µM), for inactives: top-dose activity change, negative = cytotoxicity, most hits filed as cytotoxic; actives 0.76% (n = 410,000)
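HepG2 CAGA-GFP cells (1000/well, DMEM with 1% FBS) received compound, then TGF-beta at 500 pg/mL final, and were incubated 18 hours at 37 degrees C. Viability was read by CellTiter-Glo luminescence. Media-only wells were set as complete cell-killing and DMSO as no toxicity.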
S2 tox: reduces viability in counter-screen for ATXN expression inhibitors; S2 cells (HEK-293 line with an ATXN2-luciferase reporter) viability, CellTiter-Fluor protease fluorescence, 24 h; Potency, µM (doses to about 56.7 µM), hits mostly cytotoxic; actives 0.49% (n = 400,000); AID 651635; also: nearly all actives have a fitted effect of over 40% in size
An asterisk follows results filed as active; i = inactive; ? = inconclusive; nt = no result given; [ ] = remark or other dose. Calls follow the shape of the dose curve; as a rule, active = well fitted curve in the direction sought with a large enough effect; inconclusive = small, poorly fitted or top-dose-only effect, or another doubt; inactive = no such curve, though single readings can be large; an effect the other way counts as inactive or inconclusive. Potency is read from the fitted curve at half-maximal effect.

SMILES | DT40 TDP1 no CPT | TGFb inhibitor | DT40 TDP1 CPT | ATXN2 expr inh | HepG2 viability | S2 tox
Cc1ccc2nc3c(cc2c1)c(NC(=O)C(C)(C)C)nn3CC(C)C | -16% | 8% | -22% | 0% | -5% | nt
COc1cc2ccccc2cc1C(=O)N/N=C/c1cccs1 | 1.8µM* | -16% | 2.3µM* | nt | 3% | i
CCc1ccc(NC(=O)C2CCCN(S(=O)(=O)c3cccc4cccnc34)C2)cc1 (stereo unspecified) | 16µM* | 10µM* | 18µM* | nt | -8% | nt
CCOC(=O)CSc1nc(C2CC2)cc(-c2ccc(F)cc2)c1C#N | -26% | 0% | ? | -5% | 3% | i
O=S(c1ccc2ccccc2c1)c1cnns1 (stereo unspecified) | 2.6µM* | -22% | 1µM* | -6% | 2% | i
COc1ccc(C(=O)/C=C/c2ccc(O)cc2)c2c1CC(O)C(C)(C)O2 (stereo unspecified) | 16µM* | -10% | ? | ? | -5% | i
O=C(c1ccco1)N1CCC[C@@]2(CCN(c3ccncc3)C2)C1 | -30% | nt | 13% | nt | nt | nt
O=C(Nc1cc(Cl)ccc1C(=O)O)c1ccc(CN2C(=O)c3ccccc3C2=O)cc1 | -3% | -12% | 19% | -23% | -4% | i
C[C@@H]1CN(Cc2ccc3c(c2)CN(Cc2cccn2-c2cccnc2)CCO3)C[C@H](C)O1 | 15µM* | nt | -2%[9.04 µM] | nt | nt | i
Cc1ncc(CO)c(/C=N/NC(=O)c2cc3c(s2)CCCC3)c1O | 7.3µM* | 7% | 5.8µM* | nt | -2% | i
CCC(OC(=O)CC1Sc2ccccc2NC1=O)C(=O)NCC1CCCO1 (stereo unspecified) | -26% | -7% | -6% | 6% | 4% | i
C=CCn1c(C)c(C(C)=O)c(N2CCN(C(c3ccccc3)c3ccccc3)CC2)nc1=S | 23µM* | ? | ? | ? | -24% | ?
CC1(C)COC(/C=C/c2cccc([N+](=O)[O-])c2)=N1 | 12µM* | ? | ? | ? | -23% | ?
COc1cccc(CNC(=O)C2CCN(c3nnc(N4CCCC4=O)s3)CC2)c1 | -7% | -7% | -16% | -19% | -22% | nt
CC(/C=C/c1ccccc1)=N\NC(=O)Cn1cncn1 | 1% | -8% | -7% | 7% | 17% | i
O=C1CCC(C(=O)N2CCCC(C(=O)c3ccc4ccccc4c3)C2)=NN1 (stereo unspecified) | ? | -2% | ? | 2% | 4% | i
CCOc1ccccc1NC(=O)CN1C(=O)COc2ccc(S(=O)(=O)NC3CCCC3)cc21 | ? | -14% | 26µM* | -7% | -18% | ?
COCCN1CCN(C(=O)c2ccc3nc(Cc4ccc(OC)c(OC)c4)oc3c2)CC1 | 6.5µM* | -2% | 12µM* | -2% | 6% | i
Cc1ccc(NC(=O)C2CCCN(S(=O)(=O)c3cccc4cccnc34)C2)cc1Cl (stereo unspecified) | ? | ? | ? | -38% | -9% | ?
Cc1onc(-c2ccccc2Cl)c1C(=O)OCC(=O)Nc1cccc(S(=O)(=O)N(C)C)c1 | 16µM* | -36% | ? | -22% | -19% | i
COc1cccc(N(CC(=O)N2CCN(C)CC2)S(=O)(=O)c2ccc(C)cc2)c1 | -10% | -12% | -8% | 4% | 2% | i
Cc1ccc(CCNC(=O)CCn2nc(-c3ccccc3)ccc2=O)cc1 | -46% | -2% | ? | -16% | 3% | i
OC[C@@H]1CN(CCc2ccccc2)C[C@H](n2cnc3c(N4CCOCC4)ncnc32)O1 | ? | -5% | -6% | 13% | -14% | i
Cc1cc(NC(=O)CSCC(=O)N(C)Cc2c(F)cccc2Cl)no1 | -4% | -18% | 1% | 1% | -26% | i
Cc1ccc(C)c(NC(=S)N(C)CCO)c1 | 8% | 3% | 2% | -11% | -3% | i
SMILES | DT40 TDP1 no CPT | TGFb inhibitor | DT40 TDP1 CPT | ATXN2 expr inh | HepG2 viability | S2 tox
CCCCC(CCc1ccccn1)C(=O)c1ccccc1 (stereo unspecified) | ? | 0% | 23µM* | 20% | -1% | i
COC(=O)c1c(C)sc(-c2c(-c3ccc4c(c3)OCCO4)[nH]c3c2c(=O)[nH]c(=O)n3C)c1O | 21µM* | -3% | ? | nt | 3% | nt
O=C(c1ccc(S(=O)(=O)N2CCCCCC2)cc1)N1CCC(CN2C(=O)c3cccc4cccc(c34)C2=O)CC1 | 21µM* | -3% | ? | -6% | -2% | ?
COc1ccc(N(Cc2cc3cc(OC)ccc3[nH]c2=O)C(=O)c2cccnc2)cc1 | 23µM* | -15% | 16µM* | -5% | -21% | i
CC1(C(=O)Nc2ncc(Cc3ccc(Br)cc3)s2)Cc2ccccc2C(=O)O1 (stereo unspecified) | 23µM* | ? | 23µM* | -24% | -20% | i
CCN(CC)S(=O)(=O)c1cccc(NC(=O)CSc2nnc(N)s2)c1 | ? | -3% | 1% | -9% | -2% | i
COc1ccc(C(=O)N2CCN(CC(=O)N3CCOCC3)CC2)cc1 | 2% | 4% | -6% | 1% | -15% | i
CCN(CC)S(=O)(=O)c1ccc(Nc2nc3ccccc3n3nnnc23)cc1 | 16µM* | -15% | 23µM* | 28% | 1% | i
